Binding signal data for one sequence are collected here from article PMC7862700, “An all-to-all approach to the identification of sequence-specific readers for epigenetic DNA modifications on cytosine”.

What all share (assay): DAPPL (digital affinity profiling via proximity ligation, sequencing); 10 mM Tris-HCl pH 7.5, 50 mM NaCl, 1 mM DTT, 4% glycerol, room temperature, 30 min; GST-TFs on glutathione beads, 16-mer random dsDNA library, 0.1% formaldehyde crosslink after washing; high values mean tight binding
What all share (conditions): protein: recombinant; tags: N-terminal GST; dsDNA, one strand shown

The target of one assay is T1, FLI1 (Homo sapiens, UniProt Q01543 1-452).
T1 sequence: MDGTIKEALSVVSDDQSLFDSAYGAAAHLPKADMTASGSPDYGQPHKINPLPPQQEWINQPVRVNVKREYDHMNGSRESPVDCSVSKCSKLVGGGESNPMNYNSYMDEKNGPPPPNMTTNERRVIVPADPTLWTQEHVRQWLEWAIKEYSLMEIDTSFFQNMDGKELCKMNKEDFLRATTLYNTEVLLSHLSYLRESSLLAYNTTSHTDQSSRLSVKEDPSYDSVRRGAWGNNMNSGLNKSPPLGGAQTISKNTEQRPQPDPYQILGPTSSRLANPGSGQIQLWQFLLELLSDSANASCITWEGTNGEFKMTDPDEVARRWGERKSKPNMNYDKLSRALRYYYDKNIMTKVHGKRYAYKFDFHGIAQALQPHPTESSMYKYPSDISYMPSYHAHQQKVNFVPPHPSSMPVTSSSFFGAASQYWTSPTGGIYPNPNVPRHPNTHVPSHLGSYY
A digest of the protocol: (§1)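 GST fusions of human transcription factors were expressed in yeast and captured with glutathione beads. Once given DNA barcodes and pooled alongside a tag-only sample, they were incubated for 30 min at room temperature with 200 nmole of a random double-stranded 16-mer DNA library in Tris/NaCl/DTT/glycerol buffer, then washed, crosslinked (0.1% formaldehyde), proximity-ligated, PCR-amplified and sequenced on an Illumina NextSeq500. The binding signal of each hexamer is its read frequency for a factor divided by its frequency for the tag-only sample.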

Another assay has as its target T2, ELK1 (Homo sapiens, UniProt P19419 1-428).
T2 sequence: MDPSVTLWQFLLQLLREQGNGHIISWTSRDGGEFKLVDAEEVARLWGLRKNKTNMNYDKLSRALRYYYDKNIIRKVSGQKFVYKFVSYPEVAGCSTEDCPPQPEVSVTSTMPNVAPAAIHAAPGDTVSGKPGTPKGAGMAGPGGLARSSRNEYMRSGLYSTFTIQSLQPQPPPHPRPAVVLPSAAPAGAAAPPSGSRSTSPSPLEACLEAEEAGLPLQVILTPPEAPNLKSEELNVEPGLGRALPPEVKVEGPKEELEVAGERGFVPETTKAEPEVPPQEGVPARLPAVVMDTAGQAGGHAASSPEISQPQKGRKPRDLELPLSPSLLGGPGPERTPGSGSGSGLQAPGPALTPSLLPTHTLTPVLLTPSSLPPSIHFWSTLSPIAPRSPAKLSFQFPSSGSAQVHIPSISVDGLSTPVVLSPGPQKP
An outline of the steps:
as §1

In a further assay the target is T3, GABPA (Homo sapiens, UniProt Q06546 1-454).
T3 sequence: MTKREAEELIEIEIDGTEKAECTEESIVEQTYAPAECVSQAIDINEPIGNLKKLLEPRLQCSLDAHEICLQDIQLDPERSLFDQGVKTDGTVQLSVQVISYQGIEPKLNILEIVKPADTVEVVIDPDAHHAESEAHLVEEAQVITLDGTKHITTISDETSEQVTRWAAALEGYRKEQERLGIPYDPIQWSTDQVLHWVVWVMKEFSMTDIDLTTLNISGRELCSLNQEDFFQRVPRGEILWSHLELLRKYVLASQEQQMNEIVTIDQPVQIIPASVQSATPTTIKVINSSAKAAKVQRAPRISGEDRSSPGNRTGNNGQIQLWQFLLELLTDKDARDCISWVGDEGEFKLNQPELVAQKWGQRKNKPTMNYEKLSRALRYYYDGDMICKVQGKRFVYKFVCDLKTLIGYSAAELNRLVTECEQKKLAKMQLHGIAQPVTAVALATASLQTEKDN
An outline of the steps: as §1

The target of the next assay is T4, ERG (Homo sapiens, UniProt P11308 1-479).
T4 sequence: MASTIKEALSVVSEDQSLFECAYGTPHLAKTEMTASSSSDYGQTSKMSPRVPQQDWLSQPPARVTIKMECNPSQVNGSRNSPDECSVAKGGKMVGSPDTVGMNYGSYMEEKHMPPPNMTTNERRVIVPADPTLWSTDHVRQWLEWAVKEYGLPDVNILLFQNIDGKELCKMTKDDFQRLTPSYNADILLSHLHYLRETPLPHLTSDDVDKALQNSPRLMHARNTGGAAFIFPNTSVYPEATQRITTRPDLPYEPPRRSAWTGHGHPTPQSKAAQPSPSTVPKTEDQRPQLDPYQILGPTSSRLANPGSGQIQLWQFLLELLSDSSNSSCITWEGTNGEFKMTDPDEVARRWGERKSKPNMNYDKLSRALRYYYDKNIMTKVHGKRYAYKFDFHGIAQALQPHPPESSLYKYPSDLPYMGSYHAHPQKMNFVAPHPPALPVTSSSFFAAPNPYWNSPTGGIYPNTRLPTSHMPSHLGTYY
An outline of the steps: as §1

Another assay addresses ELF1 (Homo sapiens, UniProt P32519 1-619). A digest of the protocol:
as §1

The target of another assay is T5, EHF (Homo sapiens, UniProt Q9NZC4 1-300).
T5 sequence: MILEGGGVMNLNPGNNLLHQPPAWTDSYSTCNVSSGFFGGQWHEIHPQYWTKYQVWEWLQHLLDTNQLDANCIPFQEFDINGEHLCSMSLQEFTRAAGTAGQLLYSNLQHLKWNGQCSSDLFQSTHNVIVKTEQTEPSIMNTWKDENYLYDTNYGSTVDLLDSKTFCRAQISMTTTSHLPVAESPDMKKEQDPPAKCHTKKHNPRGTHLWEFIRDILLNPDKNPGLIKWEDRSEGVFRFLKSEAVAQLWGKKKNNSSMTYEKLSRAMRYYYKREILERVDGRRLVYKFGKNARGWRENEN
A digest of the protocol: as §1

The target in another assay is SPI1 (Homo sapiens, UniProt P17947 1-270). An outline of the steps:
as §1

The next assay deals with SPIB (Homo sapiens, UniProt Q01892 1-262). An outline of the steps: as §1
Chain of SPIB (Q01892 whole entry): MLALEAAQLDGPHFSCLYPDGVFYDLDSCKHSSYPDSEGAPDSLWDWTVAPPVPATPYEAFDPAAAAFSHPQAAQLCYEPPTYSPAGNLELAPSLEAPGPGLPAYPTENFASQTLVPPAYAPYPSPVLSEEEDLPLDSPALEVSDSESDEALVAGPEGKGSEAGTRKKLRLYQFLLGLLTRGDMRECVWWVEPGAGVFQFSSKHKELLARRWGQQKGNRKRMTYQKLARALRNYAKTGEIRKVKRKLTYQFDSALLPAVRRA
A further assay deals with T6, ELK3 (Homo sapiens, UniProt P41970 1-407).
T6 sequence: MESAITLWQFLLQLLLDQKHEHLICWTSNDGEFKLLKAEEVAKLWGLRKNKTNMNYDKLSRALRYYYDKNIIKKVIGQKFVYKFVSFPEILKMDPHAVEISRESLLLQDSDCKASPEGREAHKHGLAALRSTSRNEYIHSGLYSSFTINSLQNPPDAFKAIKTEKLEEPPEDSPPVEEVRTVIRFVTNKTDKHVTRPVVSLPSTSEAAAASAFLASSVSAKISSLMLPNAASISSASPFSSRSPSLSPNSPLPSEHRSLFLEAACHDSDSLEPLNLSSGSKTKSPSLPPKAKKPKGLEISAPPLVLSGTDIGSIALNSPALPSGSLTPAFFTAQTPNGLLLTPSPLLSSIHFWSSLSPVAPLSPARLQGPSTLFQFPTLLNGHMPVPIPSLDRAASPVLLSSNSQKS
An outline of the steps:
as §1

The target in a further assay is T7, FEV (Homo sapiens, UniProt Q99581 1-238).
T7 sequence: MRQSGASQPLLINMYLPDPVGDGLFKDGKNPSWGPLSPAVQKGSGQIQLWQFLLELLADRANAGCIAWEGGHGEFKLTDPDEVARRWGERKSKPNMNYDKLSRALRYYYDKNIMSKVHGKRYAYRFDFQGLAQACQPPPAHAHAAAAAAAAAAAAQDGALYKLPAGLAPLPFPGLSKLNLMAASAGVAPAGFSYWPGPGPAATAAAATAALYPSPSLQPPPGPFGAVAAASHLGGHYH
An outline of the steps:
as §1

Another assay has as its target ETV5 (Homo sapiens, UniProt P41161 1-510). A digest of the protocol:
as §1

A further assay has as its target T8, SPIC (Homo sapiens, UniProt Q8N5J4 1-248).
T8 sequence: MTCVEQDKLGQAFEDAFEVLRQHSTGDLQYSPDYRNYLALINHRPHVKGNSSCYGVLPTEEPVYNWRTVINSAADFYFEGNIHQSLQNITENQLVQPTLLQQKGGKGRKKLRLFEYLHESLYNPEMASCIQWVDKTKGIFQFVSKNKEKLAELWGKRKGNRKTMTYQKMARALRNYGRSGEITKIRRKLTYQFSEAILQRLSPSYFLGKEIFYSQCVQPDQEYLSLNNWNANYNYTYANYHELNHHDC
An outline of the steps:
as §1

The target in the next assay is ELF4 (Homo sapiens, UniProt Q99607 1-663). An outline of the steps:
as §1

The target in a further assay is T9, ELK4 (Homo sapiens, UniProt P28324-2 1-405).
T9 sequence: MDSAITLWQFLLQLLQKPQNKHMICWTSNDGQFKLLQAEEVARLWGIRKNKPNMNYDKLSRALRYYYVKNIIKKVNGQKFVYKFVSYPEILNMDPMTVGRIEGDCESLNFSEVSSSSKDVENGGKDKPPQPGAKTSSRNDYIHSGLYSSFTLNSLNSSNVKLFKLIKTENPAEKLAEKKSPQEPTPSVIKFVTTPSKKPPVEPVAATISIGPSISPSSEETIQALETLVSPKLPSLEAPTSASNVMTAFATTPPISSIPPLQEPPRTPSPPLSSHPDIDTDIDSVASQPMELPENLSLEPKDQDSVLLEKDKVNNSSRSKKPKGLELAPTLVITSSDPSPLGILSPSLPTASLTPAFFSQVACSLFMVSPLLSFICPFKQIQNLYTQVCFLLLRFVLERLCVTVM
An outline of the steps: as §1

For another assay, the target named is T10, ETV2 (Homo sapiens, UniProt O00321 1-342).
T10 sequence: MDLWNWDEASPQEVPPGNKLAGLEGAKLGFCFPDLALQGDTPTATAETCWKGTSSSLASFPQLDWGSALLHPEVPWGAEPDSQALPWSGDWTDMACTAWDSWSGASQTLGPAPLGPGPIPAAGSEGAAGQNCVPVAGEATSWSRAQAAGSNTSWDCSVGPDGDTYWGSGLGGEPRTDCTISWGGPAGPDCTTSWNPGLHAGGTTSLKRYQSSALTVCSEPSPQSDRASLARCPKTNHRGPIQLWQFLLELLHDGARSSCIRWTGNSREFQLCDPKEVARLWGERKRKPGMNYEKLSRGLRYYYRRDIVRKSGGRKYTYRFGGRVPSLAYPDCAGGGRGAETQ
A digest of the protocol: as §1

Another assay concerns the target T11, ELF3 (Homo sapiens, UniProt P78545 1-371).
T11 sequence: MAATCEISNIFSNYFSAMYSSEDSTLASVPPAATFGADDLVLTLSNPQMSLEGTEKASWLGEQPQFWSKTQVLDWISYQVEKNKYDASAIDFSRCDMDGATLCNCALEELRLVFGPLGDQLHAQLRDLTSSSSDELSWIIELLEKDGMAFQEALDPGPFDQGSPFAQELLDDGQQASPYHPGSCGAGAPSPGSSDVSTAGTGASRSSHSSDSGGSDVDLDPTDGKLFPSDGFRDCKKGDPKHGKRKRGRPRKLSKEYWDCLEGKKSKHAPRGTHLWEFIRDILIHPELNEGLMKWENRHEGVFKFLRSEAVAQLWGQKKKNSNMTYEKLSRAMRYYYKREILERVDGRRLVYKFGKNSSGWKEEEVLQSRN
A digest of the protocol:
as §1

In a further assay the target is ETV1 (Homo sapiens, UniProt P50549 1-477). An outline of the steps:
as §1

Chain of ETV1 (P50549 whole entry): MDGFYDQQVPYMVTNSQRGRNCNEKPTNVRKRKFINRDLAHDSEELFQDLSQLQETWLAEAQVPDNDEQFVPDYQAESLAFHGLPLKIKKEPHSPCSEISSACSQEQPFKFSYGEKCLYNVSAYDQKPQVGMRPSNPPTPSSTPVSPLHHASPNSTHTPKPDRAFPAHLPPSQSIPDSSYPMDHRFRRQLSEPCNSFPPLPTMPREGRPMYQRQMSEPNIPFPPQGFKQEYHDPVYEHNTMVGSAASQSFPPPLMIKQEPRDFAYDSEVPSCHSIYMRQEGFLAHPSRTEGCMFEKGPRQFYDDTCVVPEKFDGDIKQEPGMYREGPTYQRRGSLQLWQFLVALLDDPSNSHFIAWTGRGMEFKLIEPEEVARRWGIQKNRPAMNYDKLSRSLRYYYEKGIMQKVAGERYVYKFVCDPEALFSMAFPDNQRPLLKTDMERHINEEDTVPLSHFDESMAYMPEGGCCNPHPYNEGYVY
Chain of ETV5 (P41161 whole entry): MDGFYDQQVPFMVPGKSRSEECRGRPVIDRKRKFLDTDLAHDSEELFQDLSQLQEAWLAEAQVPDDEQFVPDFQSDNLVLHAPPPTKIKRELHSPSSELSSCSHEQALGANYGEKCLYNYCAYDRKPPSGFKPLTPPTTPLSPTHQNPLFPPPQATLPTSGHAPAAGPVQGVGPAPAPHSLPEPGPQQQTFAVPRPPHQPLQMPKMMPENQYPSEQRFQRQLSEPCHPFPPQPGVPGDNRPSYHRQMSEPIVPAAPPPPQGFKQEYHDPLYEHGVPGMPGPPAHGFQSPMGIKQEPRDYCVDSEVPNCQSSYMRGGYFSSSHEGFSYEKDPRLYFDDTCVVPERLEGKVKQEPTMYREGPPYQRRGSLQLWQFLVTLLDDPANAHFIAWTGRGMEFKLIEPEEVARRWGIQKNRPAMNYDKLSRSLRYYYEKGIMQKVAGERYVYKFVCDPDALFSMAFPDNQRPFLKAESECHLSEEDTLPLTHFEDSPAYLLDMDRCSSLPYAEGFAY
Chain of ELF4 (Q99607 whole entry): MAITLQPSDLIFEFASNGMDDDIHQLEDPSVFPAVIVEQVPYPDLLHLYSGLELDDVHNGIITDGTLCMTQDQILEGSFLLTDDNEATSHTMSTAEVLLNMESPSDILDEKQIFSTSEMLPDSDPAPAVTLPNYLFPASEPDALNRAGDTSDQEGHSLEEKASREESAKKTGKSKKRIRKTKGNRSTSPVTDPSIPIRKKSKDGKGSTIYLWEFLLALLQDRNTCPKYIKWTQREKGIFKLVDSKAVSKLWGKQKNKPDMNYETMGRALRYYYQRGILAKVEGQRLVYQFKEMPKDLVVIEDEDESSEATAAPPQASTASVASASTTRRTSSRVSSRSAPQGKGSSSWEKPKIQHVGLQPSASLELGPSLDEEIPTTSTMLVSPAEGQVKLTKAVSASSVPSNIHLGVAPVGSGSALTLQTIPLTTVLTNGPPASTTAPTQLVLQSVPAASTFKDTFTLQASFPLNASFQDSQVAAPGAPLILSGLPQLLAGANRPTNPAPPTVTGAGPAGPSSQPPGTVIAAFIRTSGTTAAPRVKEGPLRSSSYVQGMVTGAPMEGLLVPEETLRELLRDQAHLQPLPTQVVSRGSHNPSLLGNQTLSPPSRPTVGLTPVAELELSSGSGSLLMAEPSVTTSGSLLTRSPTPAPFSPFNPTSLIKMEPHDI
Chain of ELF1 (P32519 whole entry): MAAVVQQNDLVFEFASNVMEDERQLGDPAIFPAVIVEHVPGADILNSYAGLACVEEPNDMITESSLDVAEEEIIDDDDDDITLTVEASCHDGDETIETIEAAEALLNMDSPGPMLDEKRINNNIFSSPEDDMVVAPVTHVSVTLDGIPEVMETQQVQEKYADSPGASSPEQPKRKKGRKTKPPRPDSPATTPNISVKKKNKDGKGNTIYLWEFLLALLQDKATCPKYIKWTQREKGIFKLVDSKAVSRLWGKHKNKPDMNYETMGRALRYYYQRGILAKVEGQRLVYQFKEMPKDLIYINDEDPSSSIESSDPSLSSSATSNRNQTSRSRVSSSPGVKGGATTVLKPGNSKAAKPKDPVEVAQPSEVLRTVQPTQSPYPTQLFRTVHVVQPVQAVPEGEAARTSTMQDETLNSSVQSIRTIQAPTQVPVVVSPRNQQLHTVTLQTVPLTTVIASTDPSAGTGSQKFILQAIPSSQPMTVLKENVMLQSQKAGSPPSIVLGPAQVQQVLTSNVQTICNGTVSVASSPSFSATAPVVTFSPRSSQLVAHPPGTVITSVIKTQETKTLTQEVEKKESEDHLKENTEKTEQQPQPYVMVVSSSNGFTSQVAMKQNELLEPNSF

In the case of ACCCCC, the binding signal is 1.17 fold enrichment (6-mer frequency, TF over GST control) with FLI1; 1.16 fold enrichment (6-mer frequency, TF over GST control) with ELK1; 1.21 fold enrichment (6-mer frequency, TF over GST control) with GABPA; 1.16 fold enrichment (6-mer frequency, TF over GST control) with ERG; 1.09 fold enrichment (6-mer frequency, TF over GST control) in the assay with ELF1; 1.12 fold enrichment (6-mer frequency, TF over GST control) in the assay with EHF. The binding signal was 1.14 fold enrichment (6-mer frequency, TF over GST control) in the assay with SPI1; 1.21 fold enrichment (6-mer frequency, TF over GST control) with SPIB; 1.18 fold enrichment (6-mer frequency, TF over GST control) with ELK3; 1.19 fold enrichment (6-mer frequency, TF over GST control) with FEV; 1.18 fold enrichment (6-mer frequency, TF over GST control) with ETV5; 1.12 fold enrichment (6-mer frequency, TF over GST control) with SPIC. Further, the binding signal with ELF4 is 1.2 fold enrichment (6-mer frequency, TF over GST control); with ELK4 it was 1.28 fold enrichment (6-mer frequency, TF over GST control); with ETV2, 1.05 fold enrichment (6-mer frequency, TF over GST control); in the assay with ELF3, 1.29 fold enrichment (6-mer frequency, TF over GST control); with ETV1, 1 fold enrichment (6-mer frequency, TF over GST control).
